# PNC inhibitor = blocks assembly of the perinucleolar compartment. PC3M PTB-GFP, PNC prevalence imaging, 16 h; hits give low values. activity change (PNC), negative = inhibition, % at 10 µM. 3.1% of 140,000 active. AID 2417;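 active means readout at or below -70, meaning at least 70% loss of cells showing the perinucleolar compartment, a nuclear body marking cancer cells; inconclusive means readout between -30 and a set limit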
#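 Read-out is percentage of cells bearing a perinucleolar compartment, from automated 20x imaging of fixed, Hoechst-stained PC3M PTB-GFP cells. Cells were seeded 4 h, then exposed 16 h to compound (23 nl of library stock) in duplicate plates.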
# JMJD2E inh = inhibitors of human JMJD2E histone demethylase. AID 2147. 1.6% of 230,000 active. B2RXH2. JMJD2E catalytic domain, FDH-coupled NADH fluorescence (FDH is formaldehyde dehydrogenase). Potency, µM (series often up to 57.1 µM), usual class: inhibitors; active means well fitted inhibition curve with a large enough effect, not every such curve was filed as active; inconclusive means small, poorly fitted or top-dose-only effect, or another doubt; inactive means no such curve, though single readings can be large or run the other way; further: nearly all actives have a fitted effect of over 50% in size
# Target sequence (B2RXH2 1-337 limits assumed): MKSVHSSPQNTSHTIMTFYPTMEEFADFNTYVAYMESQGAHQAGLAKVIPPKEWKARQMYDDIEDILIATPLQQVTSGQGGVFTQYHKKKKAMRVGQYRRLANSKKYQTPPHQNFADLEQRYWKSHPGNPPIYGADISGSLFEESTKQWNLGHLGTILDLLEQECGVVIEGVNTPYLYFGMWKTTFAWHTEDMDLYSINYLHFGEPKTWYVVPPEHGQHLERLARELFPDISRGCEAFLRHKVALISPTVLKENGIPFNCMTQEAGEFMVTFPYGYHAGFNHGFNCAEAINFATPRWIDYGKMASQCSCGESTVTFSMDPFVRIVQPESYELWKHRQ
# NPSR antagonist = blocks cAMP signaling of the human neuropeptide S receptor; Potency, µM (titrated, usually from 38.3 µM), actives largely listed as inhibitors; CHO-NPSR cells, cAMP TR-FRET, antagonist mode; Q6W5P4; AID 1461; 1% of 220,000 active; further: nearly all actives have a fitted effect of over 50% in size
# Tau fibril ThT = tau fibrillization inhibition (ThT binding). recombinant tau K18 P301L, heparin-induced fibrillization, ThT fluorescence. P10636. Potency, µM (titrated, usually from 57.4 µM), hits mostly inhibitors. 2.1% of 270,000 active; further: nearly all actives have a fitted effect of over 55% in size
# Target sequence (P10636 561-689 P618L limits assumed): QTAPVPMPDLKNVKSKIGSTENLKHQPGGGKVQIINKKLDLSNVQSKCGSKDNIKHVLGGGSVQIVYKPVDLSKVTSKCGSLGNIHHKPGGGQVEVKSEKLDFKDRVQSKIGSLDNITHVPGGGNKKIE
#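 In this qHTS, human K18 P301L tau is incubated with compound and heparin for 6 hr at 37 C, and Thioflavin T fluorescence then reports fibril load.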
# Tau fibril FP = tau fibrillization inhibition (FP) | K18 P301L tau heparin fibrillization, Alexa594 FP, 6 h | Potency, µM (top dose mostly 57.7 µM), usual class: inhibitors | 0.39% of 280,000 active; further: nearly all actives have a fitted effect of over 55% in size
#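 Read-out: fluorescence polarization of Alexa 594-labeled tau (0.24 uM), 555 nm excitation, 632 nm emission. Mixtures held 15 uM unlabeled K18 P301L, compound and 20 uM heparin, pH 7 acetate buffer, incubated 6 hr at 37 C.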
# Tau fluor counter = counter-screen for tau fibril formation inhibitors; tau K18 P301L (four-repeat tau fragment) Alexa594 fluorescence, heparin fibrillization; Potency, µM (highest dose often 57.7 µM); 0.93% of 280,000 active; AID 1463; further: nearly all actives have a fitted effect of over 55% in size
#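 Human K18 P301L tau (15 uM unlabeled plus 0.24 uM Alexa 594-labeled, final) in 100 mM sodium acetate pH 7 was mixed with compound and 20 uM heparin and incubated 6 hr at 37 C.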
# A number is an active result; 0 = inactive; ? = inconclusive; - = no result given; ! = a repeat was not active; [ ] = remark or other dose. This is a sample that favours compounds with a hit; in the whole collection about 5.1% have one here. Unless noted, the call rests on the fitted dose curve; in most records, active means well fitted curve in the direction sought with a large enough effect; inconclusive means small, poorly fitted or top-dose-only effect, or another doubt; inactive means no such curve, though single readings can be large; an effect the other way counts as inactive or inconclusive.
SMILES,PNC inhibitor,JMJD2E inh,NPSR antagonist,Tau fibril ThT,Tau fibril FP,Tau fluor counter
COc1ccc(-c2noc(COc3cc(C)ccc3C)n2)cc1OC,-,-,-,?,0,0
CCOC(=O)c1c(C)[nH]c(N=Nc2ccccc2Cl)c1C,-,0,0,5µM,0,?
COc1cc(CNc2ccc3[nH]c(=O)[nH]c3c2)cc(Br)c1OCC(=O)NC(C)(C)C,0,0,0,?,0,?
CCOC(=O)c1ccc(NC(=O)c2cn3c4c(ccc(Cl)c4c2=O)OC(C)C3)cc1 (stereo not given),-,-,-,0,0,0
COc1ccc(-n2nc(C(=O)N3CCCC(C)C3)c3c4ccccc4n(C)c3c2=O)cc1Cl (stereo not given),-,-,-,0,0,0
COc1ccc(/C=C/C(=O)c2c(C)nc3ccccn23)cc1,0,0,?,?,0,0
COc1ccc(Cl)cc1NC(=O)c1cn(C2CCCC2)c(=O)c2c1c1ccccc1n2C,-,-,-,0,0,0
CNS(=O)(=O)c1cn(CC(=O)N2CCN(c3ccc(Cl)cc3)CC2)cc1S(=O)(=O)NC,-,-,-,0,0,0
Cc1cccc(NC(=O)C(=O)NCCc2csc(-c3ccc(F)cc3)n2)c1C,-,-,-,0,0,0
COc1cccc(/C=N/NC(=S)Nc2cccc(C(=O)O)c2)c1O,-,28µM,0,?,?,0
CCOc1ccccc1NC(=O)C(OC(=O)c1ccc(O)cc1)c1ccccc1 (stereo not given),0,0,?,0,22µM,?
Cc1cc(N2CCN(C)CC2)nc2ccc(NC(=S)N3CCN(c4ccc(Cl)cc4)CC3)cc12,-,?,0,?,0,?
Cc1sc(NC(=O)/C=C/c2ccco2)c(C(=O)O)c1C,-,0,?,?,0,0
Cc1ccc(N2C(=O)c3cccc4cccc(c34)C2=O)cc1,-,0,0,0,0,0
Nc1ccc(N=Nc2ccc(N)cc2)cc1,-,0,0,11.2µM,0,0
O=C(O)CCn1c(SCc2cccc3ccccc23)nc2ccccc21,0,0,0,0,0,0
O=C(COc1ccc(F)cc1)Nc1nnc(S(=O)(=O)N2CCc3ccccc32)s1,-,-,-,2.82µM,0,0
CCc1ccc(-c2nc(CS(=O)CC(=O)NCCc3ccc(Cl)cc3)c(C)o2)cc1 (stereo not given),-,-,-,0,0,0
Cc1ccc(CC2SC(=O)NC2=O)cc1Cl (stereo not given),-100,0,?,0,0,0
Brc1ccc(CSc2nnc(Cc3c[nH]c4ccccc34)o2)cc1,0,0,?,?,0,14µM[quencher]
Oc1c(C=Nc2ccccc2)sc2ccccc12,-,?,0,0,0[2.34 µM],0[2.34 µM]
CCOC(=O)c1c(NC(=O)/C=C/C(=O)O)sc(C)c1-c1ccc(C(C)(C)C)cc1,-,0,10µM,?,?,0
COc1ccc(C(=O)NCCn2ccc3ccccc32)cc1,?,0,0,0,0,0
O=C(Nc1nnc(COc2ccccc2F)s1)Nc1ccccc1F,-,0,0,-,14µM,?
COC(=O)C(NC(=O)CCc1c(C)nc2c(-c3ccccc3)c(C)nn2c1C)C(C)C (stereo not given),-,-,-,0,0,0
SMILES,PNC inhibitor,JMJD2E inh,NPSR antagonist,Tau fibril ThT,Tau fibril FP,Tau fluor counter
CCCC[n+]1ccn(C2=C([O-])c3ccccc3C(=O)/C2=N\S(=O)(=O)c2ccc(Cl)cc2)c1,-,0,?,11.2µM,?,?
COc1cccc(/C=N/NC(=O)CNC(=O)c2ccco2)c1O,-,14µM,0,0,0,0
COc1ccc(N2C(=O)CC(Sc3ncn[nH]3)C2=O)c(OC)c1 (stereo not given),0,2.8µM,0,?,0,0
Nc1[nH]ncc1N=Nc1ccc(Cl)cc1,0,0,0,10µM,0,?
O=C1/C(=C\c2ccc3c(c2)OCO3)CCC/C1=C/c1ccc2c(c1)OCO2,0,0,0,4.5µM,0,0
CCCCCn1c(NC(=O)c2ccco2)c(S(=O)(=O)c2ccc(C)cc2)c2nc3ccccc3nc21,0,?,13µM,?,0,?
CCN(CC)c1ccc(/C=C/C(=O)C2C(=O)C=C(C)OC2=O)cc1 (stereo not given),-,?,0,3.2µM,?,6.3µM[fluorescent]
COc1cc(/C=N/NC(=O)C(=O)/C=C2\NC3(CCCC3)Cc3ccccc32)ccc1O,0,0,0,?,?,?
Cn1c(SCC#N)nnc1-c1ccc2c(c1)OCO2,-119,0,0,0,0,0
Cc1cccc(N2CCN(S(=O)(=O)c3cn(C)c(C)n3)CC2)c1C,-,-,-,0,0,0
Cc1ccc(NC(=S)NCc2ccccc2)cc1S(=O)(=O)N1CCCCC1,-,0,0,0,20µM,12.6µM[quencher]
CCCN1C(=O)/C(=C/c2c(N3CCNC(=O)C3CC(=O)OCC)nc3c(C)cccn3c2=O)SC1=S (stereo not given),-,0,13µM,13µM,0,0
Cc1cccc(OCCCCn2c(C3CC(=O)N(c4ccc(C)cc4C)C3)nc3ccccc32)c1 (stereo not given),-,-,-,0,0,0
CSc1nc(O)c(C(c2cccc([N+](=O)[O-])c2)c2c(O)nc(SC)[nH]c2=O)c(=O)[nH]1,-,0,0,11µM,?,0
O=C1C(=O)c2c(C(=O)c3ccccc3)coc2-c2ccccc21,0,?,0,2.51µM,7.94µM,?
CCCCNc1cc(N2CCN(C3CCCCC3)CC2)c2noc3c2c1C(=O)c1ccccc1-3,-,-,-,16µM,0,?
Cc1cccc(N2C(=O)C(CC(=O)Nc3cccc(F)c3)N(Cc3cccs3)C2=O)c1 (stereo not given),-,-,-,0,0,0
O=C(COc1ccccc1Cl)N(Cc1cccc(F)c1)C1CCS(=O)(=O)C1 (stereo not given),-,-,-,0,0,0
CN(C)S(=O)(=O)c1cc(NC(=O)COC(=O)Cc2ccc(Cl)cc2Cl)ccc1Cl,0,0,0,0,?,?
Cc1nn(-c2ccccc2)c2c1C(c1ccc(O)c(O)c1)N1C(=N2)C(Nc2ccccc2)=Nc2ccccc21 (stereo not given),0,18µM,?,?,0,14µM[quencher]
Cc1cc(NC(=O)C(=O)NCCN2CCN(C(=O)c3cccs3)CC2)ccc1Br,-100,0,0,0,0,0
O=C(NCCn1ccc2ccccc21)c1ccc(S(=O)(=O)N2CCCCC2)cc1,-81,0,0,0,0,?
O=C1/C(=C/c2ccncc2)CCC/C1=C\c1ccncc1,-,0,0,5µM,5µM,0
CCOc1ccccc1NC(=O)Nc1ccc2nc(N3CCN(C)CC3)cc(C)c2c1,-,-,-,14µM,0,10µM[quencher]
Cc1ccc(CNC(=O)CSc2nc3c(sc4ccccc43)c(=O)n2CCCC(=O)NCCO)cc1,-,-,-,?,0,0
CCOC(=O)c1c(C)[nH]c(C(=O)Cn2nnc(-c3ccccc3Cl)n2)c1C,0,0,0,0,0,0
Cc1ccccc1-c1nc(CS(=O)(=O)CC(=O)Nc2cccc(C(F)(F)F)c2)c(C)o1,-,-,-,0,?,0
